This assay has as its system RARa:RXR (NR concentration 270 nM, RXRa partner concentration 90 nM). Description: PBM binding z-score (relative to random genomic background probes); higher = stronger binding; sequences stand for … in GC…GCGATTGACAGCGTAGAATGAAGG
The method in brief: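 Binding z-scores were set against random background probes. The data came from custom Agilent 4×180K protein-binding microarrays carrying double-stranded probes with 34-nt variable regions, incubated 1 h with ligand-free nuclear receptor dimers. Partner-specific antibodies detected binding, and scanned fluorescence was regression-normalized.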
The sequence CCTGCTAGGTCATGGTTAGCTAATCTACAGTATG registered a PBM binding z-score of 2.44. The sequence AATACAGGGTCACTAGGCCAGTGTAGGTACGAAT returned a PBM binding z-score of 4.63.

On to AGAACGAGGTCAATGAGTTGATAGCACGGGTGGC, for which the PBM binding z-score turned out to be 5.14. For the sequence TCTAGCAGGCCAGAGGGTCACTCTAGAGGTACGG, the PBM binding z-score worked out at 2.07. Sequence CCTATTAGTTGACTATAAGGGCAACCGAAGCTCG returned a PBM binding z-score of 0.501. Next, ATCTCTAGGTAAAGATAGTTCAGTGCATGCAAAT: 0.26; CCTCGGCGGACAACAGGAGGTCAGAGCTGCCAGA: 1.76; AGAATGAGGGTAAGATCAGGGAAACAGAATACAT: 0.611. The sequence TCTATTTGTTGAAGGGCAACCGACGAGTCCGTTT had a PBM binding z-score of 0.596. Next, CGTCCAAGGTCAATACTAGGTCAGTGAAAGCATT: 5.42; GCTACTGGGGCATCAGCAGGTTACCATAACTTAA: 0.497. For CCTCCAAGGTCAGCAGGTCAGTGAAAGCGACGTG, the PBM binding z-score turned out to be 4.32. In the case of CCGACTGGGGCAGAAAGGTTACCATTCCATCCGG, the PBM binding z-score is 1.33.

In the case of CCTACTTGGTCAAGGTCACACACGCTATAGGTAC, the PBM binding z-score was 4.29. As for CCTGCTAGGTGAATGGTCAGCTAAAGCAGCTCGC, the PBM binding z-score is -0.44.

For TCTTGTAGATCAAAAGTTAAGAAAGCCGAAGCCT, the PBM binding z-score is 0.155.

CCTTACGGGTCACGCCAGGTTATAGCATCGGAGT had a PBM binding z-score of 4.98. In the case of GCGACTGGGGCAAAGCAGGTTAACATAAGGTTGG, the PBM binding z-score was determined as 1.1. Next, GCGACTGCGGCAAAGCAGGTTACCATAAGGTTGG: 0.143; TAGCCTAGGTCAGATCGGGCCAATATACGCTATA: 1.9; AGAACGAGGGCACGTTGAGTTGATAGCAGAGTAG: 0.629. Turning to ACAAGCAGGCCAAGTTTGGGTCACTCAAACAAAG, the PBM binding z-score stood at 1.56.
